An excerpt weighted towards active compounds, which were near 1.8% of everything screened.
eIF4E-4G inh: eIF4E/eIF4G interaction inhibition in translation initiation; TR-FRET eIF4E-eIF4GI(517-606) binding, 2 h; inhibition, % at 21.7 µM; 220,000 tested, 0.37% active; AID 782;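 active = inhibition above about 30%, limit read from the data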;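 also: 0% = full FRET control wells and 100% = background wells lacking eIF4GI fragment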
PGE2 EP2 inh: inhibitors of human EP2 prostaglandin E2 receptor. P43116. C6 glioma cells expressing human EP2, cAMP TR-FRET; cells stimulated with saturating PGE2. inhibition, % at 25 µM. 260,000 tested, 0.52% active;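 active = percent inhibition above 40 after rounding to a whole number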;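 also: rat C6 glioma host cells with rolipram phosphodiesterase inhibitor present; the protocol text gives 20 µM as final concentration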
Target sequence (P43116 whole entry, looked up): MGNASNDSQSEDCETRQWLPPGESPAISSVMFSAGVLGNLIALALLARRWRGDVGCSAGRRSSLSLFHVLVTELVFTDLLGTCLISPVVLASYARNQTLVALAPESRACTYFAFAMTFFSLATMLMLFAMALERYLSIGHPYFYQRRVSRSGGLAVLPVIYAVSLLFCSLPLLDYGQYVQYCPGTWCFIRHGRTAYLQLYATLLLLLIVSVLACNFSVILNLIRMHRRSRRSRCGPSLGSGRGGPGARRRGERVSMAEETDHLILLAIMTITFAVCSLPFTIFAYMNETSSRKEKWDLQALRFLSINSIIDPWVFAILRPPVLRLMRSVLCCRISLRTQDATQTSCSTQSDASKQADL
EP2 modulator: modulates human prostaglandin E2 receptor EP2 signaling; P43116; EP2-expressing cells, cAMP HTRF FRET, PGE2 co-stimulation; induction, % at 25 µM; 260,000 tested, 0.83% active; AID 940;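 active = compounds whose cAMP rise, as percent of the full-agonist control response, exceeds 60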;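 also: rat C6 glioma line stably carrying human EP2 under a CMV promoter; the protocol text gives 20 µM as final concentration; 100% = response of wells given 1 µM PGE2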
PERK inhibitor: human PERK inhibition, primary cell-based screen | inhibition, % at 5.6 µM | 220,000 tested, 0.17% active | CHO PERK-DD fusion, SEAP luminescence translation reporter;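 active = inhibition above the mean inhibition of all tested compounds plus 3 SD, set separately per screening campaign, cut at about 2.9% in these data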;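 also: PERK kinase domain activated by AP20187 dimerizer at 100 nM; 0% = DMSO with dimerizer and 100% = rapamycin at 8.4 µM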
Numbers without * were called inactive; . = not tested or not shown; ! = not active in a repeat; [ ] = remark or other dose.

SMILES	eIF4E-4G inh	PGE2 EP2 inh	EP2 modulator	PERK inhibitor
Cc1ccc(C)c(CN2C(=O)C3(OCCCO3)c3ccccc32)c1	-1	8	62*	-1
CCC(c1nnnn1CC1CCCO1)N(Cc1ccc(F)cc1)Cc1cc2cccc(C)c2[nH]c1=O (centres undefined)	.	13	9	.
Cc1cc(C)c2cc(C(c3nnnn3C3CCCCC3)N3CCCc4ccccc43)c(=O)[nH]c2c1 (centres undefined)	.	8	71*	.
Cc1cc2cc(C(c3nnnn3C(C)(C)C)N3CCN(Cc4ccccc4)CC3)c(=O)[nH]c2cc1C (centres undefined)	.	91*	11	.
O=C(C(Cc1ccccc1)N1C(=O)c2ccccc2C1=O)N1CCc2ccccc21 (centres undefined)	-1	6	64*	0
C=CCn1c(Cc2ccccc2)nnc1SCC(=O)NC1CCCCC1	.	6	4	.
Cc1cccc(/C=N/NC(=O)NC2CCCCC2)c1	-8	6	63*	0
CC1(C)Oc2ccc(C(=O)N3CCCC3)cc2N(CC(=O)N2CCCCC2)C1=O	.	9	3	.
CCCOc1ccc(C(=O)Nc2nnn(C)n2)cc1	.	9	-10	.
CCc1nc(SCC(=O)Nc2ccc(N(C)C)cc2)c2c(C)c(C)sc2n1	.	10	-2	.
Cc1nn(C)cc1S(=O)(=O)N1CCc2cc(Cl)ccc21	.	6	-105	.
Cc1nnc(N2C(=O)C(O)=C(C(=O)c3ccco3)C2c2ccc(F)cc2)s1 (centres undefined)	-2	17	20	0
C/C(=N\NC(N)=S)c1ccccc1	-8	5	-49	0
CC[C@H](Cn1nc(-c2ccc(F)c(F)c2)ccc1=O)NC(=O)C(C)(C)C	.	.	-20	.
CC(=O)c1sc(C(=O)O)c(-c2ccco2)c1-c1ccco1	6	43*	-36	0
COc1nccnc1NS(=O)(=O)c1ccc(NC(=S)NC(=O)/C=C/c2ccc(C)cc2)cc1	.	72*	-104	.
O=C(Nc1ccccc1F)c1snc2c(=O)[nH]cnc12	.	10	-24	.
c1ccc(-c2nn3c(C4CCCCC4)nnc3s2)nc1	-4	22	-14	1
CC(C)(CO)NC(=O)C1CC(c2c(F)cccc2Cl)=NO1 (centres undefined)	.	8	-30	.
O=C(O)C1Nc2c(O)cc(Cl)c([N+](=O)[O-])c2C2C=CCC12 (centres undefined)	78*	8	24	1
CN(C)CCNc1nc2sc3c(c2c(=O)n1-c1ccccc1)CCCCC3	79*	10	-29	-2
Fc1ccc(-n2cc(-c3ccccc3)c3c(N4CCOCC4)ncnc32)cc1	-1	11	62*	0
CCCOC(=O)c1cc(-c2ccc(/C=C3/C(=O)N(C)C(=O)C(C#N)=C3C)o2)ccc1Cl	.	.	.	2
Cc1cc(SCC(=O)N/N=C/c2ccc(O)c(O)c2)c(C)cc1Br	7	50*	-33	1
CCOC(=O)/C=C(\C)Sc1cc(=O)oc2ccccc12	-2	11	40	-1
SMILES	eIF4E-4G inh	PGE2 EP2 inh	EP2 modulator	PERK inhibitor
CCCNC(=O)C1CC(c2c(F)cccc2Cl)=NO1 (centres undefined)	.	6	-3	.
COc1ccc(OCc2nnc(SCC(=O)Nc3cccc(C(F)(F)F)c3)o2)cc1	.	14	-63	.
O=C(Nc1cccc(Cl)c1)N1CCSc2cc(Cl)ccc21	1	12	-23	1
CCC(CC)c1nnc(NC(=O)Oc2ccccc2)s1	5	9	0	1
COc1ccc2c(Cc3c4ccccc4cc4ccccc34)cncc2c1O	.	40*	28	.
O=C1CC(N2CCN(Cc3ccc4c(c3)OCO4)CC2)C(=O)N1c1cccc(Cl)c1 (centres undefined)	66*	5	6	1
Cc1nn(-c2ccccc2)c(Cl)c1C(=O)N1CCN(c2ncnc3c2cnn3-c2ccccc2)CC1	-10	40*	-43	-1
Cc1cccc(/C=N/n2c(-c3ccco3)n[nH]c2=S)c1	14	4	29	3.5*
O=C(/C(=C/O)N=Nc1cccc(C(F)(F)F)c1)c1ccccc1	7	5	62*	1
COC(=O)C1=C(C)OC(N)=C(C#N)C1c1ccccc1 (centres undefined)	-1	9	2	2
CCN(CC)CCn1c(=S)[nH]c2ccccc2c1=O	-2	4	0	1
CCn1c(-c2csc3c2CCCC3)n[nH]c1=S	7	4	6	1
Brc1ccc(-c2cnc(-c3cccs3)o2)cc1	-7	6	61*!	1
S=c1[nH]nc(NCCCN2CCOCC2)s1	42*	8	-19	1
CCOC(=O)C1=C(C)N(c2ccc(OC)cc2)C(=O)/C1=C\c1cccs1	-45	2	15	-1
CC(C)(C)NC(=O)CSc1nc(-c2ccco2)cc(C(F)(F)F)n1	.	8	-92	.
O=c1[nH]c(C23CC4CC(CC(C4)C2)C3)nc2ccccc12	.	13	2	.
CC(C(=O)Nc1ccccc1-c1ccccc1)N1CCN(Cc2ccccc2)CC1 (centres undefined)	0	5	59	-1
NS(=O)(=O)c1cc2c(cc1Cl)N[C@H](Cc1ccccc1)NS2(=O)=O	.	53*	15	.
Cc1cc(-c2cn[nH]c2C2CCCN(C(=O)Nc3ccc(F)cc3)C2)on1 (centres undefined)	.	.	-27	.
Cc1ccc(/C=N/NC(=O)NC2CCCCC2)o1	-2	13	2	1
CC1CCCCN1CC(=O)Nc1ccccc1Sc1ccccc1 (centres undefined)	1	12	62*	1
Cc1cc(=S)c2cc(Br)ccc2[nH]1	.	21	66*	.
COc1ccc(S(=O)(=O)N2CCC(c3nc(-c4ccncc4)n[nH]3)CC2)cc1	.	5	-5	.
CC1=CC(=O)C=C(C)C1=NOS(=O)(=O)c1ccccc1	2	56*	-25	0
SMILES	eIF4E-4G inh	PGE2 EP2 inh	EP2 modulator	PERK inhibitor
COc1ccc2nc(NC(=O)CN3CCC(NC(=O)c4ccccc4F)CC3)sc2c1	.	15	-92	.
CCOC(=O)c1c(CSC(=N)N)n(-c2ccc(C)cc2)c2cc(Br)c(OC(C)=O)cc12	17	127*	-43	0
CC1CCN(CC(=O)Nc2ccccc2C(=O)c2ccccc2)CC1	-3	0	63*	1
COCCn1c(CN2CCN(C)CC2)nc2c1c(=O)n(C)c(=O)n2C	-2	7	15	1
COCCNC(=O)C1CC(c2c(F)cccc2Cl)=NO1 (centres undefined)	.	11	-17	.
N=C(N)S[C@@H]1c2ccccc2-c2cc([N+](=O)[O-])ccc21	.	48*	-51	.
Cc1ccc2ccccc2c1CSc1nc(N)nc2c1ncn2CC(C)C	.	57*	-24	.
CCC(c1nnnn1C(C)(C)C)N(Cc1cc2cc(C)ccc2[nH]c1=O)C1CCCCC1 (centres undefined)	.	17	75*	.
CCNc1nc(NC(C)C)nc(Oc2ccc(OCCOc3ccccc3)nn2)n1	57*	11	-44	0

Screening data as filed in PubChem.
